In PubChem BioAssay (NCI):
About 83,000 compounds went through this panel and 20% of them were active in at least one assay; those are over-represented in the sample as a whole.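 Cells were grown in 96-well plates and exposed to the test compound at a single concentration for 48 hours; results are reported as percent growth, with values below 10 considered active.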 The source made the active and inactive calls.

Experiments:
Assay in all cases: NCI-60 one-dose screen, 48 h (100 = growth as untreated, 0 = no growth, -100 = all killed)
Conditions in all cases: 10 µM unless noted
[1] = tested on: HCT-15 colon
[2] = tested on: HT29 colon
[3] = tested on: SNB-75 CNS
[4] = tested on: SNB-19 CNS
[5] = tested on: U251 CNS
[6] = tested on: PC-3 prostate
[7] = tested on: SK-MEL-5 melanoma
[8] = tested on: UACC-62 melanoma
[9] = tested on: LOX IMVI melanoma
[10] = tested on: SK-MEL-28 melanoma
[11] = tested on: EKVX NSCLC
[12] = tested on: SN12C renal
[13] = tested on: UO-31 renal
[14] = tested on: TK-10 renal
[15] = tested on: ACHN renal
[16] = tested on: CAKI-1 renal
[17] = tested on: A498 renal
[18] = tested on: CCRF-CEM leukemia
[19] = tested on: MOLT-4 leukemia
[20] = tested on: SK-MEL-2 melanoma

Measured: growth

O=C(CCc1nnc(-c2c(Cl)cccc2Cl)o1)c1nc2ccccc2[nH]1
inactive: [1] 81.5% | [3] 63.4% | [4] 75.1% | [5] 52.5% | [6] 53.1% | [7] 67% | [8] 42.3% | [9] 55.1% | [10] 82.7% | [11] 61% | [12] 61.2% | [13] 52.1% | [14] 64% | [15] 81.3% | [16] 59.8% | [17] 58.4% | [18] 47.3% | [19] 20.7%
active: [2] 9.39%

COc1cc(C(=O)N/N=C/c2cc3cc(OCc4ccccc4)ccc3nc2OC)cc(OC)c1OC
inactive: [1] 80.3% | [2] 82.9% | [3] 77.7% | [4] 90.3% | [5] 84.8% | [6] 68.1% | [7] 63.7% | [8] 84.3% | [10] 100% | [20] 85.4% | [11] 85.4% | [12] 87.9% | [13] 81% | [14] 72.1% | [15] 95.2% | [16] 98.2% | [17] 95.6% | [18] 65.9% | [19] 62.5%

O=[N+]([O-])c1ccccc1NCSc1ccc(Cl)cc1
inactive: [1] 89.7% | [2] 108% | [3] 87.3% | [4] 103% | [5] 85.8% | [6] 56.2% | [7] 99.9% | [8] 89.2% | [10] 107% | [20] 114% | [11] 104% | [12] 72% | [13] 68.3% | [14] 101% | [15] 104% | [16] 95.3% | [17] 86% | [18] 25% | [19] 49.7%

COc1ccc(OC)c(/C=C/C(=O)N/N=C/c2ccccc2)c1
active: [20] -1.33%
inactive: [1] 42% | [2] 20.7% | [3] 41.1% | [4] 47.9% | [5] 43.5% | [6] 63.5% | [7] 30.8% | [8] 61% | [10] 65.5% | [11] 64% | [12] 52.1% | [13] 56.6% | [14] 56.7% | [15] 62.8% | [16] 47.5% | [17] 38.7% | [18] 55.2% | [19] 36.5%

Cc1cccc2c1S/C(=C/c1ccc([N+](=O)[O-])cc1)C2=O
inactive: [1] 100% | [2] 92.5% | [3] 82.4% | [4] 98.4% | [5] 78.4% | [6] 91.5% | [7] 99.4% | [8] 72.6% | [10] 114% | [20] 103% | [11] 103% | [12] 98.8% | [13] 80.4% | [14] 166% | [15] 102% | [16] 90.6% | [17] 59.8% | [18] 101% | [19] 94.5%

COC(=O)Nc1ccc(-c2nc(-c3cccc(OC)c3)c(-c3ccnc(Br)c3)[nH]2)cc1
inactive: [1] 17.8% | [2] 50.5% | [3] 37.5% | [4] 61.6% | [5] 51.5% | [6] 34% | [7] 50.2% | [8] 47.2% | [10] 62.3% | [20] 72.1% | [11] 55.5% | [12] 67% | [13] 38.6% | [14] 77.9% | [15] 53.4% | [16] 52% | [17] 48.4% | [18] 34.9% | [19] 30.9%

O=c1c2cc(F)cc(Cl)c2sc2c(NCCCNCCO)nc3ccccc3c12
active: [2] 3.35%
inactive: [1] 77.3% | [3] 74.6% | [4] 88.1% | [5] 75.8% | [6] 82.7% | [7] 98.9% | [8] 99.9% | [9] 66% | [10] 108% | [11] 88.2% | [12] 83.4% | [13] 59.8% | [14] 100% | [15] 83.8% | [16] 71.2% | [17] 56.2% | [18] 15.8% | [19] 60.6%

NCCCNc1nc2ccccc2c2c(=O)c3cc(C(F)(F)F)ccc3sc12
active: [1] -55.7% | [2] -23.4% | [5] -55.7% | [15] -10.8% | [16] -67.7% | [18] 5.18% | [19] -20.1%
inactive: [3] 60.1% | [4] 30.4% | [6] 37.3% | [7] 45.8% | [8] 95.1% | [10] 81.2% | [20] 89.7% | [11] 71.6% | [12] 51.9% | [13] 31.9% | [14] 51.9% | [17] 23.6%

CSc1ncccc1C(=O)OCC(=O)Nc1oc(C)c2c(C)n[nH]c(=O)c12
inactive: [1] 103% | [2] 116% | [3] 85.3% | [4] 101% | [5] 102% | [6] 84.8% | [7] 103% | [8] 94.4% | [10] 109% | [20] 92.5% | [11] 71% | [12] 103% | [13] 91.7% | [14] 102% | [15] 106% | [16] 112% | [17] 116% | [18] 79% | [19] 99.4%

Nc1nc(-c2cccc3ccccc23)cc2ccccc12
inactive: [4] 12% | [5] 16.3% | [6] 20.5% | [7] 11% | [8] 23.5% | [10] 48.2% | [20] 27.7% | [11] 46% | [12] 35.8% | [13] 19.6% | [14] 55.8% | [15] 36.6% | [16] 15.6% | [18] 29%
active: [1] 3.98% | [2] 1.11% | [3] 7.16% | [17] -19.8% | [19] -3.33%

COc1ccc(-c2nc(NCCO)[nH]c(=O)c2C#N)cc1
inactive: [1] 104% | [2] 94.7% | [3] 91.8% | [4] 105% | [5] 103% | [6] 91.4% | [7] 107% | [8] 102% | [10] 108% | [20] 98.6% | [11] 110% | [12] 95.9% | [13] 90.5% | [14] 99.7% | [15] 96.5% | [16] 101% | [17] 113% | [18] 102% | [19] 98.8%

O=C(CCN1C(=O)/C(=C/c2ccc(O)cc2)SC1=S)Nc1ccccc1
inactive: [1] 90.8% | [2] 118% | [3] 89.3% | [4] 91.4% | [5] 92.7% | [6] 90.5% | [7] 101% | [8] 81.6% | [10] 97.3% | [20] 111% | [11] 100% | [12] 87.6% | [13] 67% | [14] 102% | [15] 92% | [16] 97.1% | [17] 97.8% | [18] 72.2% | [19] 85.5%

CC(=O)OC[C@H]1OC(Sc2sc(C(=O)c3ccc(Cl)cc3)c(N)c2-c2nc3ccccc3s2)[C@H](OC(C)=O)[C@@H](OC(C)=O)[C@@H]1OC(C)=O (some centres undefined)
inactive: [1] 82.3% | [2] 81% | [3] 50.1% | [4] 92.8% | [5] 88.6% | [6] 83.4% | [7] 85.2% | [8] 97.9% | [10] 94.2% | [20] 104% | [11] 80.4% | [12] 54.7% | [13] 79.4% | [14] 134% | [15] 67.4% | [16] 77.1% | [17] 87.8% | [18] 70.9% | [19] 97%

O=C1COCCN1c1ccc(NCc2cn(C(=O)c3ccc(Cl)cc3)c3ccccc23)cc1
inactive: [1] 54.9% | [2] 44.5% | [3] 59.6% | [4] 91.7% | [5] 50.9% | [6] 71.4% | [7] 25.1% | [9] 77.1% | [10] 97% | [11] 83.9% | [12] 74.9% | [13] 43.6% | [15] 65.7% | [18] 77.1% | [19] 85.7%
active: [8] -41.1% | [14] -26% | [16] -28.7% | [17] -88.9%

CCCCCCNC(=O)Oc1ccc(/C(=C(\C)c2ccc(OC)cc2)c2ccc(OCCN3CCCCC3)cc2)cc1
inactive: [3] 69.4% | [4] 83.9% | [5] 54.4% | [6] 54.1% | [7] 57.6% | [8] 39.2% | [10] 25.2% | [20] 69.2% | [11] 74% | [12] 74.3% | [13] 21.6% | [14] 102% | [15] 84.2% | [16] 72.3% | [17] 88.1% | [18] 66.5% | [19] 41.8%
active: [1] 2.35% | [2] 4.52%

Cc1ccc(/C=C(\C#N)n2nc3cccc(F)c3n2)cc1
inactive: [1] 82.6% | [2] 114% | [3] 74.7% | [4] 96.6% | [5] 86.3% | [6] 102% | [7] 89.9% | [8] 83.7% | [10] 96.2% | [20] 95.5% | [11] 83.5% | [12] 95.3% | [13] 72.3% | [14] 90.8% | [15] 79.7% | [16] 58.8% | [17] 56% | [18] 104% | [19] 102%
